In PubChem BioAssay AID1159580 (chemical genetic matrix, 2015):
Values joined by “and” are separate entries in the source; they are usually repeats but may differ in a detail not shown here. Identical values can stand only once. The campaign covered roughly 5,500 compounds. About 2,000 (36%) were called active. Roughly 18% stayed inconclusive and do not appear here. No stated cut-off is given here; in the data, active means normalized growth mostly below about 0.91 (no sharp cut-off); inconclusive means no clear call, values can overlap the other calls; inactive means mostly above about 0.92. This is one part of the list.

Test: chemical genetic growth profiling, strain panel (AID 1159580);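 further: tested at 20 µM; growth read once vehicle control cultures reached saturation at 30 °C; 1 = growth at the plate median or of vehicle wells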
Conditions: S. cerevisiae deletion strains, growth OD

Measured: normalized growth

CC(CCc1ccccc1)NCC(O)c1ccc(O)c(C(N)=O)c1 (stereo not given)
inactive: locus YAL013W, strain DEP1, stronger effect = lower value 1 | locus YAL021C, strain ccr4, stronger effect = lower value 1 | locus YAL026C, strain drs2, stronger effect = lower value 1.01 | locus YAL030W, strain snc1, stronger effect = lower value 0.997 | locus YAL040C, strain CLN3, stronger effect = lower value 1.01 | locus YBL061C, strain skt5, stronger effect = lower value 1.01 | locus YBR009C, strain hhf1, stronger effect = lower value 1 | locus YBR021W, strain FUR4, stronger effect = lower value 1.01 | locus YBR023C, strain chs3, stronger effect = lower value 1.01 | locus YBR171W, strain sec66, stronger effect = lower value 1.01 | locus YBR229C, strain ROT2, stronger effect = lower value 1 | locus YBR231C, strain swc5, stronger effect = lower value 1.01 | locus YBR279W, strain paf1, stronger effect = lower value 1 | locus YCL011C, strain gbp2, stronger effect = lower value 1.01 | locus YCL016C, strain dcc1, stronger effect = lower value 1.01 | locus YCL029C, strain bik1, stronger effect = lower value 1.01 | locus YCL061C, strain MRC1 (second series), stronger effect = lower value 1.01 | locus YCL061C, strain MRC1, stronger effect = lower value 0.997 | locus YCL069W, strain vba3, stronger effect = lower value 1 | locus YCR088W, strain abp1, stronger effect = lower value 1.01 | locus YDL005C, strain med2, stronger effect = lower value 1.01 | locus YDL035C, strain GPR1, stronger effect = lower value 1.01 | locus YDL040C, strain nat1, stronger effect = lower value 1.01 | locus YDL074C, strain BRE1, stronger effect = lower value 0.977 | locus YDL101C, strain DUN1, stronger effect = lower value 1 | locus YDL134C, strain PPH21, stronger effect = lower value 1.02 | locus YDL185W, strain tfp1, stronger effect = lower value 1.01 | locus YDL192W, strain arf1, stronger effect = lower value 1.01 | locus YDR001C, strain nth1, stronger effect = lower value 1.01 | locus YDR069C, strain doa4, stronger effect = lower value 1.01 | locus YDR101C, strain arx1, stronger effect = lower value 0.999 | locus YDR137W, strain rgp1, stronger effect = lower value 1.01 | locus YDR150W, strain NUM1, stronger effect = lower value 1 | locus YDR159W, strain sac3, stronger effect = lower value 1.01 | locus YDR162C, strain NBP2, stronger effect = lower value 1.02 | locus YDR195W, strain ref2 1.01 | locus YDR297W, strain sur2, stronger effect = lower value 1.01 | locus YDR318W, strain mcm21, stronger effect = lower value 1.02 | locus YDR334W, strain swr1, stronger effect = lower value 0.99 | locus YDR335W, strain msn5, stronger effect = lower value 1 | locus YDR363W, strain ESC2, stronger effect = lower value 1 | locus YDR388W, stronger effect = lower value 1.02 | locus YDR392W, strain spt3, stronger effect = lower value 1 | locus YDR502C, strain sam2, stronger effect = lower value 1.01 | locus YEL003W, strain gim4, stronger effect = lower value 0.999 | locus YEL037C, strain rad23, stronger effect = lower value 1 | locus YEL061C, strain CIN8 (second series), stronger effect = lower value 1.01 | locus YEL061C, strain CIN8, stronger effect = lower value 0.997 | locus YER002W, strain NOP16, stronger effect = lower value 1.03 | locus YER015W, strain faa2, stronger effect = lower value 0.997 | locus YER016W, strain bim1, stronger effect = lower value 1 | locus YER110C, stronger effect = lower value 1.02 | locus YER111C, strain swi4, stronger effect = lower value 1.01 | locus YER155C, strain BEM2 (second series), stronger effect = lower value 1.01 | locus YER155C, strain BEM2, stronger effect = lower value 1 | locus YER167W, strain BCK2, stronger effect = lower value 1.02 | locus YFR010W, strain ubp6, stronger effect = lower value 1 | locus YGL078C, strain dbp3, stronger effect = lower value 1.01 | locus YGL086W, strain mad1, stronger effect = lower value 1.01 | locus YGL167C, strain pmr1, stronger effect = lower value 1 | locus YGL173C, strain kem1, stronger effect = lower value 1.01 | locus YGL227W, strain vid30, stronger effect = lower value 1.02 | locus YGL240W, strain doc1, stronger effect = lower value 1 | locus YGL248W, strain PDE1, stronger effect = lower value 0.992 | locus YGL253W, strain hxk2, stronger effect = lower value 1 | locus YGR078C, strain PAC10, stronger effect = lower value 0.985 | locus YGR135W, strain pre9, stronger effect = lower value 1.05 | locus YGR252W, strain gcn5, stronger effect = lower value 0.996 | locus YHR013C, strain ard1, stronger effect = lower value 1 | locus YHR027C, strain rpn1, stronger effect = lower value 1 | locus YHR030C, strain SLT2, stronger effect = lower value 1 and 1.02 | locus YHR079C, strain IRE1 (second series), stronger effect = lower value 1.02 | locus YHR079C, strain IRE1, stronger effect = lower value 1.04 | locus YHR094C, strain hxt1, stronger effect = lower value 1.02 | locus YHR129C, strain ARP1, stronger effect = lower value 1.01 | locus YHR142W, strain chs7, stronger effect = lower value 1.02 | locus YHR200W, strain rpn10, stronger effect = lower value 1.01 | locus YIL066C, strain RNR3, stronger effect = lower value 0.995 | locus YIL073C, strain SPO22, stronger effect = lower value 1.1 | locus YIL125W, strain kgd1, stronger effect = lower value 1.01 | locus YIR030C, strain dcg1, stronger effect = lower value 1.03 | locus YJL092W, strain hpr5, stronger effect = lower value 1.01 | locus YJL095W, strain BCK1 (second series), stronger effect = lower value 1.01 | locus YJL095W, strain BCK1, stronger effect = lower value 0.981 and 1.05 | locus YJL115W, strain asf1, stronger effect = lower value 1 | locus YJL129C, strain trk1, stronger effect = lower value 1 | locus YJL134W, strain LCB3, stronger effect = lower value 1 | locus YJL154C, strain vps35, stronger effect = lower value 1 | locus YJL164C, strain tpk1, stronger effect = lower value 0.996 | locus YJL166W, strain qcr8, stronger effect = lower value 1 | locus YJL168C, strain set2, stronger effect = lower value 1.01 | locus YJL187C, strain SWE1 (second series), stronger effect = lower value 0.983 | locus YJL187C, strain SWE1, stronger effect = lower value 1.01 | locus YJR043C, strain POL32, stronger effect = lower value 0.986 | locus YJR066W, strain TOR1, stronger effect = lower value 0.977
